# A selection: hits, their analogues and other compounds. The true share with any hit is near 6.7%.
# Pf Dd2 growth – blocks growth of Plasmodium falciparum Dd2 parasites; 2.3% of 94,000 active; AID 1159554; activity change, % at 10 µM; P. falciparum Dd2 growth, SYBR Green, 72 h; active compounds read low; in the data active means activity change below about -80%; inconclusive means no clear call, values can overlap the other calls
# C diff growth – C. difficile growth inhibition. growth activity, negative = inhibition, % at 16 µg/mL (by protocol). AID 1259249. 0.25% of 86,000 active. Clostridium difficile clinical isolate growth, OD600, 24 h; active compounds read low;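 active means mean growth activity at or below -80% and every replicate also at or below -80%; inconclusive means mean at or below -80% but some replicate above -80%; inactive means mean growth activity above -80%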;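 further: 0% = DMSO wells and -100% = levofloxacin 16 µg/mL wells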
# T cruzi growth-1 – T. cruzi proliferation inhibition. T. cruzi beta-gal in NIH3T3, GalScreen luminescence, 90 h. inhibition, % at 8.34 µM. 5.9% of 77,000 active. AID 624255;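 active means mean inhibition above about 93%, with at least 55% of replicates each passing it, limit read from the data, passing the limit was not always enough; inconclusive means only one of those two conditions holds; inactive means neither condition holds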
# T cruzi growth-2 – blocks T. cruzi growth in NIH3T3 host cells. shares compounds with T cruzi growth-1. T. cruzi beta-gal in NIH3T3, GalScreen luminescence, 90 h. inhibition, % at 8.35 µM. 72% of 5,600 active;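 active means mean replicate inhibition above about 95% and at least 55% of replicates individually reaching it, limit read from the data; inconclusive means only one of the two criteria is met; inactive means neither criterion is met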
# T cruzi growth-3 – inhibitors of T. cruzi proliferation; inhibition, % at 2.09 µM; AID 651740; T. cruzi beta-gal in NIH3T3, GalScreen luminescence, 90 h; shares compounds with T cruzi growth-1; 21% of 5,600 active;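 active means mean inhibition above about 95%, with at least 55% of replicates also reaching it, limit read from the data; inconclusive means meets just one of the two conditions; inactive means meets neither condition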;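 further: plate controls were neutral control median for no effect and positive control median for full effect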
# 3T3 cytotox – kills mouse NIH/3T3 fibroblasts. shares compounds with T cruzi growth-1. NIH/3T3 viability, CellTiter-Glo ATP luminescence, 90 h. cytotoxicity (signal decrease), % at 8.35 µM. 14% of 5,600 active. AID 651742;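 active means mean signal decrease across replicates above about 35% based on untreated-well scatter, with enough replicates individually passing, limit read from the data; inconclusive means no rule stated though some were filed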;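 further: 0% = median of neutral control wells and 100% = median of positive control wells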
# 3T3 cytotox 2 – kills mouse NIH/3T3 fibroblasts | shares compounds with T cruzi growth-1 | NIH/3T3 viability, CellTiter-Glo ATP luminescence, 90 h | inhibition, % at 24.9 µM | 56% of 5,600 active;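 active means mean loss of cell viability signal at or above a set limit, and enough replicates individually reaching it; inconclusive means meets only the mean limit or only the replicate share; inactive means meets neither condition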;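 further: 0% = median of neutral control wells and 100% = median of positive control wells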
# The depositor's hits bear a star; ? = inconclusive; nt = no result shown; + = active, no number; ! = a repeat was not active.
SMILES,Pf Dd2 growth,C diff growth,T cruzi growth-1,T cruzi growth-2,T cruzi growth-3,3T3 cytotox,3T3 cytotox 2
COc1ccc(NC(=O)Nc2ccc3c(c2)C(=O)N([C@H](C)CO)C[C@@H](C)[C@H](CN(C)Cc2ccc4c(c2)OCO4)OCCCC[C@@H](C)O3)cc1,-83*,6,101*,93,95,?,106*
CCC(=O)N1CC[C@@H]2[C@H]1c1cc(-c3ccccc3F)ccc1N(C)[C@H]2CO,28,-3,91,nt,nt,nt,nt
C[C@H](CO)N1C[C@H](C)[C@@H](CN(C)Cc2ccccc2)Oc2c(cccc2N(C)C)C1=O,19,-14,9,nt,nt,nt,nt
C[C@@H]1CN([C@@H](C)CO)S(=O)(=O)c2ccc(C3=CCCCC3)cc2O[C@H]1CN(C)C(=O)Cc1ccccc1,-43,-9,?,105*,41,53*,52*
CN(C)CCCNC(=O)[C@@H]1[C@@H](CO)[C@@H]2Cn3c(ccc(-c4cccc(F)c4)c3=O)[C@@H]2N1C,9,2,-1,nt,nt,nt,nt
CN(C)C(=O)c1ccc(-c2ccc3c(c2)[C@H]2[C@H](CCN2C(=O)c2ccc4c(c2)OCO4)[C@@H](CO)N3)cc1,-3,-6,101*,105*,74,0,1
C[C@@H]1CN([C@H](C)CO)C(=O)c2cccc(NC(=O)c3ccncc3)c2O[C@@H]1CN(C)Cc1ccc(C(=O)Nc2ccccc2N)cc1,-47,1,90*,103*,77,4,33*
COc1ccc2c3c([nH]c2c1)[C@H](CO)N(C(C)=O)CC31CCN(Cc2cc(-c3ccccc3)on2)CC1,-66,-4,nt,nt,nt,nt,nt
C[C@@H]1CN([C@@H](C)CO)C(=O)c2cc(NC(=O)Nc3cccc4ccccc34)ccc2O[C@@H](C)CCCCO[C@H]1CN(C)Cc1ccc(C(F)(F)F)cc1,-52,19,?,109*,117*,29,11
C[C@@H]1CN([C@@H](C)CO)C(=O)c2cccc(NC(=O)C3CCOCC3)c2O[C@@H]1CN(C)Cc1ccc(Cl)c(Cl)c1,-28,-3,12,nt,nt,nt,nt
COc1ccc(NC(=O)N(C)C[C@@H]2OCc3ccccc3-c3ccccc3C(=O)N([C@H](C)CO)C[C@H]2C)cc1,-10,nt,0,nt,nt,nt,nt
C[C@@H]1CN([C@H](C)CO)S(=O)(=O)c2ccc(-c3ccc(C#N)cc3)cc2O[C@H]1CN(C)C(=O)Nc1cc(F)ccc1F,-56,2,109*!,78,53,81*,83*
C[C@H](CO)N1C[C@H](C)[C@@H](CN(C)Cc2ccc(C(=O)Nc3ccccc3N)cc2)Oc2ccc(NC(=O)c3ccncc3)cc2C1=O,-64,6,nt,nt,nt,nt,nt
COc1ccc(C#Cc2ccc([C@@H]3[C@H](CO)N4CCCCN(Cc5ccncc5)C[C@@H]34)cc2)cc1,-76,-2,48,nt,nt,nt,nt
COc1ccccc1CNC(=O)C[C@@H]1C[C@@H]2c3cc(NC(=O)NC4CCCC4)ccc3O[C@@H]2[C@@H](CO)O1,-8,2,111*,85,1,-21,-1
C[C@H](NC(=O)C[C@H]1C[C@@H]2c3cc(NC(=O)C4CCC4)ccc3O[C@@H]2[C@H](CO)O1)c1ccccc1,-10,-3,-18,nt,nt,nt,nt
CCN1[C@H](C(=O)N(C)C)[C@@H](CO)[C@@H]2Cn3c(ccc(-c4ccc(F)cc4)c3=O)[C@@H]21,-1,1,-15,nt,nt,nt,nt
C[C@H]1CN([C@@H](C)CO)C(=O)c2c(c3ccccc3n2C)-c2ccccc2CO[C@H]1CN(C)Cc1ccc(F)cc1,-49,30,nt,nt,nt,nt,nt
CCCNC(=O)C[C@H]1CC[C@H]2[C@@H](COc3ccc(NC(=O)c4ccc(OC)cc4)cc3C(=O)N2C)O1,0,0,47,nt,nt,nt,nt
Cc1ccc(S(=O)(=O)N(C)C[C@H]2Oc3ccc(NC(=O)Cc4cn(C)c5ccccc45)cc3C(=O)N([C@@H](C)CO)C[C@H]2C)cc1,-33,-2,46,nt,nt,nt,nt
CC(C)CC#Cc1ccc2c(c1)O[C@H](CN(C)C(=O)C1CC1)[C@H](C)CN([C@@H](C)CO)S2(=O)=O,-44,nt,94,nt,nt,nt,nt
CCCNC(=O)Nc1ccc2c(c1)C(=O)N(C)C[C@H](OC)[C@H](C)CN(CCC(F)(F)F)[C@@H](C)CO2,nt,nt,51,nt,nt,nt,nt
COCCNC(=O)C[C@H]1CC[C@@H](NS(=O)(=O)c2ccc(C)cc2)[C@H](CO)O1,-5,0,nt,nt,nt,nt,nt
C/C=C/c1ccc([C@H]2[C@@H](CO)N3CCCCN(C(=O)Nc4ccc(F)cc4)C[C@@H]23)cc1,5,-2,85,nt,nt,nt,nt
COc1cccc(-c2ccc3c(c2)O[C@H](CN(C)C(=O)C2CC2)[C@@H](C)CN([C@H](C)CO)S3(=O)=O)c1,-9,nt,-120,nt,nt,nt,nt
SMILES,Pf Dd2 growth,C diff growth,T cruzi growth-1,T cruzi growth-2,T cruzi growth-3,3T3 cytotox,3T3 cytotox 2
CC=Cc1ccc2n(c1=O)C[C@H]1[C@H](CO)[C@@H](C(=O)NC3CCCC3)N(CC3CCCCC3)[C@@H]21 (mixture of isomers),-52,10,79,nt,nt,nt,nt
C/C=C/c1ccc([C@@H]2[C@H](CO)N3CCCCN(S(=O)(=O)c4ccc(OC)cc4)C[C@@H]23)cc1,-27,-5,85,nt,nt,nt,nt
C[C@H]1CCCCO[C@H](CN(C)Cc2ccc3c(c2)OCO3)[C@@H](C)CN([C@@H](C)CO)C(=O)c2cc(NC(=O)Nc3ccc(F)cc3)ccc2O1,-75,3,109*,102*,99*,28,104*
COC(=O)C[C@H]1CC[C@H]2[C@@H](COc3ccc(NS(=O)(=O)c4ccc(F)cc4)cc3C(=O)N2C)O1,34,-9,nt,nt,nt,nt,nt
C[C@@H]1CCCCO[C@H](CN(C)S(=O)(=O)c2ccc(F)cc2)[C@@H](C)CN([C@@H](C)CO)C(=O)c2cc(NC(=O)Nc3cccc4ccccc34)ccc2O1,-68,-8,82,nt,nt,nt,nt
N#C[C@H]1[C@H](c2ccc(C#CC3CC3)cc2)[C@H](CO)N1S(=O)(=O)c1ccccc1,-70,1,101*,103*,109*,-1,34*
COc1ccc(-c2ccc([C@H]3[C@H](C#N)N(C(=O)NC(C)C)[C@H]3CO)cc2)cc1,-54,-11,90,nt,nt,nt,nt
CO[C@H]1CC[C@H]2CCOc3ccc(C#N)cc3C(=O)N(C)C[C@@H](OC)[C@H](C)C(=O)N(C)C[C@H]1O2,nt,-4,31,nt,nt,nt,nt
C[C@H](CO)N1C[C@H](C)[C@H](CN(C)S(=O)(=O)c2cn(C)cn2)Oc2cc(C#Cc3ccc(F)cc3)ccc2S1(=O)=O,-57,3,117,nt,nt,nt,nt
C[C@H](CO)N1C[C@H](C)[C@H](CN(C)Cc2ccccc2F)Oc2cc(C3=CCCC3)ccc2S1(=O)=O,-75,-2,76,nt,nt,nt,nt
Cc1noc(C)c1S(=O)(=O)Nc1ccc2c(c1)C(=O)N([C@H](C)CO)C[C@@H](C)[C@H](CN(C)Cc1ccc(C(=O)O)cc1)OCCCC[C@@H](C)O2,20,5,43,nt,nt,nt,nt

# Screening data from PubChem BioAssay.
